In PubChem BioAssay (Tox21):
Values joined by “and” are separate entries in the source; they are usually repeats but may differ in a detail not shown here. Equal values may be shown once. Records with an inconclusive call do not appear. A call without a number means that no potency is given here. Active and inactive are the calls of the source. Calls come from the whole dose curve; as a rule, active = well fitted inhibition curve with a large enough effect in the repeat runs; inconclusive = weak or mixed curves; inactive = no such curve, though single readings can be large or run the other way.
Potency is the fitted concentration of half-maximal effect.

Assay: qHTS assay to identify small molecule antagonists of the thyroid receptor (TR) signaling pathway (AID 743065); note: nearly all actives have a fitted effect of over 55% in size
Conditions: GH3.TRE-Luc, T3-stimulated luciferase inhibition, 23.5 h; series mostly up to 70.3 µM
From the text: U.S. Tox21 Program National Center for Advancing Translational Sciences [NCATS] NIH Chemical Genomics Center [NCGC] U.S. Environmental Protection Agency [EPA] National Institutes of Environmental Health Sciences [NIEHS] National Toxicology Program [NTP] U.S. Food and Drug Administration [FDA] Tox21 Assay Overview: Thyroid receptor (TR), a nuclear hormone receptor, plays an important role in development, proliferation, differentiation, metabolism, brain function, and cardiovascular system. […] To profile the Tox21 10K compound library in TR signaling, a cell-based GH3-TRE-Luc assay (GH3.TRE-Luc cell line, developed by the laboratory of Dr. Albertinka J. Murk, Wageningen University) was used to measure the inhibition of TR. GH3 (rat pituitary tumor) cells stably expressing a TR activity sensor consisting of two TR response elements and a luciferase reporter gene.
Tox21 Assay Protocol Summary: GH3.TRE-Luc cells were dispensed at 1500 cells/4 uL/well into 1536-well white solid bottom plates using a Multidrop Combi dispenser (Thermo Fisher Scientific Inc., Waltham, MA). After the assay plates were incubated at 37 C for 4 hours, 23 nL of library compound or DMSO controls was transferred to the assay plates by a pintool station (Kalypsys, San Diego, CA), followed by addition of 1 ul of T3 (1 nM, final concentration in the wells) to stimulate TR transactivation. The assay plates were incubated at 37 C for 23.5 h, and then 1 uL of CellTiter-Fluor reagent (Promega, Madision, WI) of measuring cytotoxicity was added to each well using a Bioraptr Flying Reagent Dispenser (FRD) workstation (Beckman Coulter, Indianapolis, IN, USA). The plates were incubated at 37 C and 5% CO2 for additional 30 min, and fluorescence intensity was measured by a ViewLux plate reader (PerkinElmer, Shelton, CT). For measuring luciferase reporter gene activity, 4 uL of ONE-Glo Luciferase Assay reagent (Promega) was added to each well using a Bioraptr FRD (Beckman Coulter), followed by 30 min incubation at room temperature. The luminescence intensity of plates was recorded by a ViewLux plate reader (PerkinElmer, Shelton, CT).
In the case of `Cc1ccc(Cl)cc1Cl`, the Potency is reported as “inactive”.
In the case of `CC(C)(O)C#CC(C)(C)O`, the Potency is reported as “inactive”.
In the case of `C=COCC1CCC(CO)CC1` (stereo not given), the Potency is reported as “inactive”.
In the case of `CCC=O`, the Potency is reported as “inactive”.
For `CCN1CCC[C@H]1CNC(=O)c1c(O)c(Cl)cc(Cl)c1OC`, the Potency was “inactive”.
With `NS(=O)(=O)c1cc(C(=O)O)cc(N2CCCC2)c1Oc1ccccc1` the Potency was “inactive”.
For `CC/C=C\CC/C=C/CO`, the Potency was “inactive”.
In the case of `FC(F)OC(Cl)C(F)(F)F` (stereo not given), the Potency is reported as “inactive”.
For `CC1=CC(C)C(C=O)CC1` (stereo not given), the Potency was “inactive”.
With `Cc1[nH]c(=O)c(C#N)cc1-c1ccc2nccn2c1` the Potency was “inactive”.
With `O=c1n(CCO)c(=O)n(CCO)c(=O)n1CCO` the Potency was “inactive”.
In the case of `CCCN(CCC)CCc1cccc2c1CC(=O)N2`, the Potency is reported as “inactive”.
With `CO[C@]12C[C@@H](COC(=O)c3cncc(Br)c3)CN(C)[C@@H]1Cc1cn(C)c3cccc2c13` the Potency was 21.1 µM (active).
In the case of `COC(=O)c1ccc(C)cc1C1=NC(C)(C(C)C)C(=O)N1` (stereo not given), the Potency is reported as “inactive”.
In the case of `CCOC(C)(C)C`, the Potency is reported as “inactive”.
For `CCCCCOC(=O)CCCCC`, the Potency was “inactive”.
With `CCCCC/C=C\CCC=O` the Potency was “inactive”.
For `N[C@H]1CN(c2c(F)cc3c(=O)c(C(=O)O)cn(C4C[C@H]4F)c3c2Cl)CC12CC2` (stereo not given in full), the Potency was “inactive”.
With `CCc1ccc(O)c(OC)c1` the Potency was “inactive”.
In the case of `C=C(C)CS(=O)(=O)O`, the Potency is reported as “inactive”.
With `CC(C)=CCCC(C)CC(=O)O` (stereo not given) the Potency was “inactive”.
With `ClC(Cl)(Br)Br` the Potency was “inactive”.
For `c1ccc(CC2=NCCN2)cc1`, the Potency was “inactive”.
With `Cc1c(NC(C)C)c(=O)n(-c2ccccc2)n1C` the Potency was “inactive”.
With `CCC(=O)OC(C)c1ccccc1` (stereo not given) the Potency was “inactive”.
In the case of `Nc1ccc(S(=O)(=O)Nc2ccnn2-c2ccccc2)cc1`, the Potency is reported as “inactive”.
With `CCOC(=O)c1c(C)n(C)c2ccc(O)cc12` the Potency was “inactive”.
In the case of `OC1CCCCC1c1ccccc1` (stereo not given), the Potency is reported as “inactive”.
With `COc1cc(C(=O)N2CCCCCCC2)cc(OC)c1OC` the Potency was “inactive”.
With `CC(=O)Nc1c(I)cc(I)c(C(=O)O)c1I` the Potency was “inactive”.
For `C/C=C(\C)C#N`, the Potency was “inactive”.
In the case of `N=C(N)c1ccc2cc(OC(=O)c3ccc(N=C(N)N)cc3)ccc2c1`, the Potency is reported as “inactive”.
In the case of `Cc1nc2c([nH]1)c(=O)n(C)c(=O)n2Cc1ccco1`, the Potency is reported as “inactive”.
For `O=C(O)CCCc1ccccc1`, the Potency was “inactive”.
In the case of `Nc1cc(=O)[nH]c(N)n1`, the Potency is reported as “inactive”.
In the case of `NCCCNCCSP(=O)(O)O`, the Potency is reported as “inactive”.
For `CCO[Si](CCC1CCC2OC2C1)(OCC)OCC` (stereo not given), the Potency was “inactive”.
For `CCN1CCC[C@H]1CNC(=O)c1cc(S(N)(=O)=O)ccc1OC`, the Potency was “inactive”.
With `CN(C)CCCN1c2ccccc2CCc2ccc(Cl)cc21` the Potency was 13.3 µM (active) and 17.2 µM (active).
For `CC(C)(O)C(=O)c1ccccc1`, the Potency was “inactive”.
